Assay [1] in a line: NCI Yeast Anticancer Drug Screen. Data for the rad50 strain (AID 155).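 Also: 0% = growth of vehicle-only cultures of the same strain.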 To be noted: S. cerevisiae rad50 strain growth inhibition, stronger effect = higher value. The method in brief: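 Cells are treated with compound, grown, and their growth is then scored against vehicle-only cultures of the same repair-deficient yeast strain.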
The nature of assay [2]: NCI Yeast Anticancer Drug Screen. Data for the mec2-1 strain (AID 157). To be noted: S. cerevisiae mec2-1 strain, stronger effect = higher value. In short, it runs like this: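 Cells of the genetically defined mec2-1 yeast strain are incubated with test compound. Inhibition of growth is calculated against vehicle-treated controls.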
Assay [3] is described as follows: NCI Yeast Anticancer Drug Screen. Data for the sgs1 mgt1 strain (AID 161).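 Also: 0% = growth of cultures given vehicle only.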 Conditions: S. cerevisiae sgs1 mgt1 strain, stronger effect = higher value. The method in brief:
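Mutant yeast exposed to compound; growth scored against vehicle-only wells.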

A short description of assay [4]: NCI Yeast Anticancer Drug Screen. Data for the cln2 rad14 strain (AID 165).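 Also: 0% = growth equal to vehicle treated cultures.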 Conditions: S. cerevisiae cln2 rad14 strain, stronger effect = higher value. In short, it runs like this:
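The screen exposed genetically defined yeast (cln2 rad14) to test compounds and scored growth inhibition relative to vehicle-treated controls.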

The nature of assay [5]: NCI Yeast Anticancer Drug Screen. Data for the bub3 strain (AID 167). Conditions: S. cerevisiae bub3 mutant strain, stronger effect = higher value. The method in brief:
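Part of a panel of yeast mutants defective in DNA damage repair or cell cycle regulation. Each strain is grown with compound, and inhibition is calculated relative to solvent-treated cultures.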

A short description of assay [6]: NCI Yeast Anticancer Drug Screen. Data for the mlh1 rad18 strain (AID 175). To be noted: S. cerevisiae mlh1 rad18 strain growth inhibition, stronger effect = higher value. In short, it runs like this:
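Compound-treated yeast growth, normalised to vehicle controls. Strain bears defined DNA repair mutations.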

[7] abbreviates: at 5.0 µM (retest, dose inferred, filed as 0.5).
Setting [8] is: at 50.0 µM (retest, dose inferred, filed as 5.0).

About 79,000 compounds went through this panel and 15% of them were active in at least one assay; those are over-represented in the sample as a whole. Values without a mark were called inactive. The source made the active and inactive calls. Rule as the data show it: active = growth inhibition above about 70%; inactive = the rest.

On to `COc1ncc(Br)cc1C(=O)NCCc1ccc(S(=O)(=O)NC(=O)NC2CCCCC2)cc1`, for which the growth inhibition was 4% in assay [1] (setting [7]); 96% (active) in assay [1] (setting [8]); 92.8% (active) in assay [1] (at 50.0 µM); 5% in assay [2] (setting [7]); 94% (active) in assay [2] (setting [8]); 95.5% (active) in assay [2] (at 50.0 µM). For the same compound, the growth inhibition in assay [3] (setting [7]) was -1%; in assay [3] (setting [8]), 94% (active); in assay [3] (at 50.0 µM), 95.3% (active); in assay [4] (setting [7]), 5%; in assay [4] (setting [8]) it was 96% (active); in assay [4] (at 50.0 µM), 96.2% (active). Moreover, the growth inhibition in assay [5] (setting [7]) is 18%; in assay [5] (setting [8]), 97% (active); in assay [5] (at 50.0 µM), 94.2% (active); in assay [6] (setting [7]), 11%; in assay [6] (setting [8]), 94% (active); in assay [6] (at 50.0 µM) it was 94.9% (active).
Consider `O=C(Cn1nnc2ccccc21)N1CCN(c2ccccc2)CC1`, for which the growth inhibition in assay [1] (setting [7]) is -2%; in assay [1] (setting [8]), 3%; in assay [1] (at 50.0 µM) it was 32.8%; in assay [2] (setting [7]) it was 4%; in assay [2] (setting [8]), 3%; in assay [2] (at 50.0 µM), 33.8%. The growth inhibition is -1% in assay [3] (setting [7]); 5% in assay [3] (setting [8]); -2.35% in assay [3] (at 50.0 µM); -6% in assay [4] (setting [7]); 3% in assay [4] (setting [8]); 43.8% in assay [4] (at 50.0 µM). The growth inhibition in assay [5] (setting [7]) was -1%; in assay [5] (setting [8]), 1%; in assay [5] (at 50.0 µM), 14.9%; in assay [6] (setting [7]) it was -3%; in assay [6] (setting [8]) it was 3%; in assay [6] (at 50.0 µM), -7.75%.
For the compound `Cc1ccc(O)c(Cc2cccc(Cl)c2)c1`, the growth inhibition in assay [1] (setting [7]) is -2%; in assay [1] (setting [8]), 99% (active); in assay [1] (at 50.0 µM), 99.3% (active); in assay [2] (setting [7]), -7%; in assay [2] (setting [8]), 99% (active); in assay [2] (at 50.0 µM) it was 99.5% (active). Also, the growth inhibition in assay [3] (setting [7]) was -2%; in assay [3] (setting [8]), 99% (active); in assay [3] (at 50.0 µM), 99.5% (active); in assay [4] (setting [7]) it was -21%; in assay [4] (setting [8]), 99% (active); in assay [4] (at 50.0 µM) it was 99% (active). The growth inhibition is -22% in assay [5] (setting [7]); 99% (active) in assay [5] (setting [8]); 99.3% (active) in assay [5] (at 50.0 µM); 0% in assay [6] (setting [7]); 99% (active) in assay [6] (setting [8]); 99.2% (active) in assay [6] (at 50.0 µM).
As for `COc1ccc(C(=O)O)c(-c2c(C(=O)O)ccc(OC)c2OC(C)=O)c1`, the growth inhibition in assay [1] (setting [7]) was 3%; in assay [1] (setting [8]), 1%; in assay [1] (at 50.0 µM), 16.5%; in assay [2] (setting [7]), -5%; in assay [2] (setting [8]), 9%; in assay [2] (at 50.0 µM), 3.05%. In addition, the growth inhibition in assay [3] (setting [7]) was -18%; in assay [3] (setting [8]), 7%; in assay [3] (at 50.0 µM), -3.85%; in assay [4] (setting [7]), 2%; in assay [4] (setting [8]) it was -2%; in assay [4] (at 50.0 µM), 63.7%. Moreover, the growth inhibition in assay [5] (setting [7]) is 0%; in assay [5] (setting [8]), -5%; in assay [5] (at 50.0 µM), 73% (active); in assay [6] (setting [7]) it was 14%; in assay [6] (setting [8]), 13%; in assay [6] (at 50.0 µM), 54.6%.
Regarding `O=C1C(=O)c2ccccc2C=C1C1CCCCC1`, the growth inhibition in assay [1] (setting [7]) is 13%; in assay [1] (setting [8]) it was 64%; in assay [1] (at 50.0 µM), 85% (active); in assay [2] (setting [7]) it was 19%; in assay [2] (setting [8]), 72% (active); in assay [2] (at 50.0 µM), 78.2% (active). For the same compound, the growth inhibition in assay [3] (setting [7]) was 14%; in assay [3] (setting [8]), 63%; in assay [3] (at 50.0 µM), 91% (active); in assay [4] (setting [7]), 1%; in assay [4] (setting [8]), 43%; in assay [4] (at 50.0 µM), 71.5% (active). The growth inhibition in assay [5] (setting [7]) is 6%; in assay [5] (setting [8]) it was 63%; in assay [5] (at 50.0 µM), 64%; in assay [6] (setting [7]), 18%; in assay [6] (setting [8]), 80% (active); in assay [6] (at 50.0 µM), 91% (active).
`N#CC=Cc1ccc([N+](=O)[O-])s1` (mixture of isomers): the growth inhibition in assay [1] (setting [7]) was 41%; in assay [1] (setting [8]), 99% (active); in assay [1] (at 50.0 µM) it was 89.8% (active); in assay [2] (setting [7]), 39%; in assay [2] (setting [8]) it was 98% (active); in assay [2] (at 50.0 µM), 90.8% (active). In addition, the growth inhibition in assay [3] (setting [7]) was 59%; in assay [3] (setting [8]), 99% (active); in assay [3] (at 50.0 µM), 90.8% (active); in assay [4] (setting [7]), 32%; in assay [4] (setting [8]), 99% (active); in assay [4] (at 50.0 µM), 90.8% (active). Also, the growth inhibition is 70% (active) in assay [5] (setting [7]); 99% (active) in assay [5] (setting [8]); 88.5% (active) in assay [5] (at 50.0 µM); 50% in assay [6] (setting [7]); 98% (active) in assay [6] (setting [8]); 91.1% (active) in assay [6] (at 50.0 µM).
Consider `NC(=S)N1N=C2c3ccccc3CC[C@H]2[C@@H]1c1cccs1`, for which the growth inhibition in assay [1] (setting [7]) is -52%; in assay [1] (setting [8]), 20%; in assay [1] (at 50.0 µM), 59.6%; in assay [2] (setting [7]), -4%; in assay [2] (setting [8]), 40%; in assay [2] (at 50.0 µM), 34.4%. Further, the growth inhibition was -26% in assay [3] (setting [7]); 63% in assay [3] (setting [8]); 80.6% (active) in assay [3] (at 50.0 µM); 0% in assay [4] (setting [7]); 42% in assay [4] (setting [8]); 43.1% in assay [4] (at 50.0 µM). The growth inhibition was -11% in assay [5] (setting [7]); 70% (active) in assay [5] (setting [8]); 60.2% in assay [5] (at 50.0 µM); -17% in assay [6] (setting [7]); 68% in assay [6] (setting [8]); 51.3% in assay [6] (at 50.0 µM).

The values above are taken from PubChem BioAssay (NCI).
